Screening results: PubChem BioAssay, several laboratories
Hits are enriched below; roughly 1% of the tested compounds scored in any of these assays.
Y pestis TopoI: blocks Yersinia pestis topoisomerase I activity | 0.064% of 360,000 active | activity, % at 10 µM | Y. pestis Topo-I cleavage product accumulation, plate reader; in the data active = activity above about 50%, passing the limit was not always enough; inconclusive = no clear call, values can overlap the other calls
TcdB inh: blocks C. difficile toxin B glycohydrolase activity | P18177 | AID 652162 | 0.24% of 350,000 active | TcdB glycohydrolase enzymatic assay, plate reader | inhibition, % at 9.99 µM; in the data active = inhibition above about 10%
MazF activator: MazEF (E. coli) toxin RNase activation | P0AE70 | FAM/BHQ RNA-DNA oligo cleavage fluorescence, 5 h | activation, % at 20 µM | 0.32% of 350,000 active | AID 504720; in the data active = activation above about 50%
Target sequence (P0AE70 whole entry, looked up): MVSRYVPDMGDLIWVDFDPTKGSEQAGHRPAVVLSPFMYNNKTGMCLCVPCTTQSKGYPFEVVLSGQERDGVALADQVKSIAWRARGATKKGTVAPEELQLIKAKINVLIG
DUSP3 inh: blocks human VHR1 dual specificity phosphatase | P51452 | recombinant VHR phosphatase, pNPP absorbance | inhibition, % at 13.3 µM | 0.52% of 290,000 active | AID 1654; in the data active = inhibition above about 50%
Target sequence (P51452 whole entry, looked up): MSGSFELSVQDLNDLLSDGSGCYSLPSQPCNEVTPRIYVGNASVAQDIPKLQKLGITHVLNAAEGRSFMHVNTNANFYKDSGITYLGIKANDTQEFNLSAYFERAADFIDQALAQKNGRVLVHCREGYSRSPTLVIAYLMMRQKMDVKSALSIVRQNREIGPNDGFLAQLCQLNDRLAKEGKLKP
BioA inh: blocks M. tuberculosis BioA enzyme activity | purified M. tuberculosis BioA enzyme, plate reader | inhibition, % at 9.99 µM | 0.096% of 360,000 active | AID 602481; in the data active = inhibition above about 40%; inconclusive = no clear call, values can overlap the other calls
FadD28 FP inh: blocks FadD28 binding to the bisubstrate probe. fluorescence polarization. inhibition, % at 12.5 µM. 0.22% of 360,000 active; in the data active = inhibition above about 8.5%, passing the limit was not always enough; inconclusive = no clear call, values can overlap the other calls
* hit, by the source's call; u = inconclusive; x = no result shown; + = active, no number.

SMILES	Y pestis TopoI	TcdB inh	MazF activator	DUSP3 inh	BioA inh	FadD28 FP inh
COc1ccc(S(=O)(=O)N(C)C[C@H]2Oc3cc(C#CC4CC4)ccc3S(=O)(=O)N([C@@H](C)CO)C[C@H]2C)cc1	x	0	x	x	-1	x
COC(=O)c1sc2nc(SCc3cccc(F)c3)n(N)c(=O)c2c1C	5	x	133*	-8	-1	-2
CCCN1C(=O)c2ccccc2NC1c1ccc(Cl)c(Cl)c1 (stereo not given)	8	2	6	x	1	-2
COCC(=O)N(C)C[C@@H]1Oc2cc(C#Cc3ccccc3)ccc2S(=O)(=O)N([C@@H](C)CO)C[C@H]1C	x	0	x	x	1	x
COc1cccc(N=CC2=C(O)CC(C)(C)CC2=O)c1	-8	1	-8	3	-5	-1
COc1cccc(/C=N/Nc2nc(C)cc(=O)[nH]2)c1OC	-1	-3	5	-15	1	13*
CC(C)CC#Cc1ccc2c(c1)O[C@@H](CN(C)C(=O)Cc1ccccc1)[C@@H](C)CN([C@H](C)CO)S2(=O)=O	x	-3	x	x	-1	x
Cc1ccc2nc3c(cc(C(=O)NC4CCCC4)c(=N)n3C3CCCCC3)c(=O)n2c1	16	-1	12	58*	-2	x
Cc1ccc(NC(=O)C2C3C=CC4(O3)C2C(=O)N(CCCN2CCCCC2)C4C(=O)NC2CCCCC2)cc1Cl (stereo not given)	-18	2	12	16	-2	-2
CCCSc1nc2c(cnn2-c2ccccc2)c(=O)n1N	-2	2	17	1	4	-2
O=C(NCc1cccc(F)c1)c1cccc2c1C(=O)c1ccc(N3CCCC3)cc1S2(=O)=O	2	0	-483	x	-7	-4
O=C(Nc1cccc(Cl)c1)c1ccc2c(c1)SC1=NS(=O)(=O)CCN12	-3	0	136*	21	x	-4
O=C(O)c1ccc(N/N=C/c2ccc(-c3cc(Cl)ccc3Cl)o2)cc1	-5	-5	-12	8	-3	2
O=C(Nc1ccn(Cc2c(F)c(F)cc(F)c2F)n1)c1ccc(COc2ccc(Cl)cc2Cl)o1	25	x	-25	-13	x	0
CCCCNC(=O)CCCCn1c(=S)[nH]c2c([nH]c3ccc(OC)cc32)c1=O	-1	1	2	2	x	-1
CCCCCCCCCCCCCCCC[N+](C)(C)CCl	-33	1	-31	x	x	20*
O=C(CCn1cnc2ccccc21)N/N=C/c1ccccc1O	-6	-9	6	5	3	-3
CCOC(=O)Cn1c2ccc(OC)cc2c2nc3ccccc3nc21	7	x	276*	43	-4	0
O=C(C[C@H]1C=C[C@@H](NC(=O)Nc2cc(F)ccc2F)[C@H](CO)O1)NCc1ccccn1	x	0	x	x	0	x
COCCNC(=S)N(CCc1c(C)[nH]c2ccc(OC)cc12)Cc1ccco1	7	0	7	57*	4	0
O=C(Cn1nnc(-c2ccccc2)n1)NNC(=O)c1ccc(Br)cc1	56*	-1	10	5	x	-4
CN(C)CC#Cc1cccc(-c2nc(C(=O)N[C@@H]3CCN(Cc4ccccc4)C3)cc3c2[C@H](CCO)N(S(=O)C(C)(C)C)C3)c1 (stereo not given in full)	x	0	x	x	x	x
CC(NC(=O)CN1CCc2ccccc21)c1ccccc1 (stereo not given)	2	x	3	54*	x	0
C[C@H]1CN([C@@H](C)CO)C(=O)Cc2cc(NC(=O)Cn3cnnn3)ccc2O[C@H]1CN(C)Cc1ccc(C(=O)Nc2ccccc2N)cc1	x	-1	x	x	x	x
CCOCCCNC(=S)Nc1cc(OCC)c(NC(=O)c2ccco2)cc1OCC	1	x	4	22	0	-1
SMILES	Y pestis TopoI	TcdB inh	MazF activator	DUSP3 inh	BioA inh	FadD28 FP inh
COc1cccc(S(=O)(=O)N[C@H]2C=C[C@@H](CC(=O)NC3Cc4ccccc4C3)O[C@H]2CO)c1	x	-1	x	x	-1	x
N#C/C(=C\c1ccccc1)C(=O)NC1CC1	9	1	4	53*	-1	-2
CC(=O)N1CCN=C1SCc1ccc(Br)cc1	-1	1	9	53*	-1	-2
CC(C)NC(=O)N(C)C[C@@H]1Oc2ncc(-c3cccc(C#N)c3)cc2C(=O)N([C@H](C)CO)C[C@H]1C	x	1	x	x	-1	x
OCCC1CN(CCCc2ccccc2)CCN1Cc1ccc(F)cc1 (stereo not given)	7	-2	-7	56*	0	1
CCOC(=O)C1CCN(Cc2cccc(Oc3ccc(Cl)cc3)c2)CC1	16	1	-1	0	-2	-2
COc1ccc2c(C)cc(SCC(=O)Nc3cc(C(N)=O)cc(C(N)=O)c3)nc2c1	-5	1	104*	-7	1	-2
CCCCC(=O)NC(=S)Nc1cc([N+](=O)[O-])ccc1OC	-8	2	5	26	-1	-3
CCC(C)(C)NC(=O)c1sccc1Oc1ccc(F)cc1[N+](=O)[O-]	6	2	7	51*	x	-3
O=C1NN(c2cccc(Br)c2)C(=O)/C1=C\c1ccc(N2CCOCC2)cc1	-7	x	4	53*	-1	-2
COc1ccc2c(c1)c1nc3ccccc3nc1n2Cc1ccc(OC)c(OC)c1	28	x	116*	21	x	-3
CCOC(=O)C1=CN(Cc2cccc(F)c2)S(=O)(=O)N(C)C1c1cccc(OC)c1 (stereo not given)	30	1	50*	x	1	-4
C=CCn1c(O)c(C2=c3ccccc3=NC2=O)c2ccccc21	-15	0	-1	60*	4	-3
COCC(=O)N(C)C[C@H]1Oc2ncc(-c3ccccc3OC)cc2C(=O)N([C@H](C)CO)C[C@@H]1C	x	0	x	x	7	x
Cc1ccc(S(=O)(=O)/N=C2/NC(=O)/C(=C/c3cc([N+](=O)[O-])ccc3O)S2)cc1	-15	-11	-39	-4	0	33*
COc1ccc(S(=O)(=O)N(C)C[C@@H]2Oc3ccc(NC(=O)NC(C)C)cc3CC(=O)N([C@@H](C)CO)C[C@H]2C)cc1	x	-2	x	x	2	x
COc1ccccc1/C=C1\SC(=S)N(CCC(=O)Nc2ccc(C(=O)O)c(O)c2)C1=O	12	1	-8	27	x	-6
O=[N+]([O-])c1ccc(/C=N/n2cnc3ccccc32)s1	-13	0	189*	-4	-3	0
CCn1c(NC(=O)c2cccc(Cn3cc(Cl)cn3)c2)nc2ccccc21	20	1	10	51*	1	-1
C[C@H](CO)N1C[C@H](C)[C@H](CN(C)Cc2ccccn2)Oc2ncc(C3=CCCCC3)cc2C1=O	x	0	x	x	-3	x
Cc1cnc([N+](=O)[O-])n1CCOC(=O)c1cccc(F)c1	-4	-1	-5	-5	0	-1
COc1ccccc1Nc1n[nH]c(=S)s1	3	6	-4	51*	x	-2
NC(=S)n1[nH]c(-c2ccc([N+](=O)[O-])cc2)c(N=Nc2cccc([N+](=O)[O-])c2)c1=O	3	2	-5	81*	x	u
COc1ccc2nc3cc(Cl)ccc3c(C#N)c2c1	1	1	142*	16	0	-4
Cc1nnc(SCC(=O)N2c3ccccc3C(C)(c3ccccc3)CC2(C)C)s1 (stereo not given)	59*	x	13	17	x	-5
CCCOc1ccc2c(C)c(CC(=O)OC)c(=O)oc2c1	3	x	-2	17	1	-1
